The record followed here is PubChem BioAssay AID743287 (Broad Institute, 2014).

Screen size: about 370,000 compounds; about 2,300 (0.62%) were called active. The list comes from a sample in which actives are over-represented; it also holds similar structures and randomly drawn compounds. A number with no mark means an inactive call.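 How the source made its calls: active means lowest replicate activation of at least 40%, so every replicate reaches that level; inactive means the rest.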

A short description of the assay: GLuc luminescence reporter in INS-1E cells, primary screen for activators of glucose-dependent secretion of insulin (AID 743287).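 Further: 0% = median of neutral control wells and 100% = median of IBMX positive control wells.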 The following applies: INS-1E GLuc reporter insulin secretion, 2-3 h, at 16.6 µM, hits give high values.
In the case of `CN(C)CC(=O)N1CC2(C1)[C@H](c1ccccc1)[C@H](CO)N2C(=O)C1CC1`, the activation is 10.8%. Then `O=C(CSc1nc2ccccc2c(=O)n1CCCO)NC1CC1`, with 4.63%; and `C[C@H](NC(=O)[C@@H]1[C@@H](CO)[C@@H]2Cn3c(ccc(-c4cccc(F)c4)c3=O)[C@@H]2N1C)c1ccccc1`, with -1.52%; and `CC(=O)Nc1ccc(S(=O)(=O)N2CCC(C(=O)NC3CC3)CC2)cc1`, with 29.2%. Consider `COc1ccc(CNC(=O)COC(=O)CCS(=O)(=O)c2ccc(C)cc2)cc1OC`, for which the activation was 45.1% (active). Then `O=C(C[C@H]1CC[C@H]2[C@@H](COC[C@@H](O)CN2S(=O)(=O)c2ccc(Cl)cc2)O1)NCCN1CCCCC1`, with 17.3%; and `COc1ccc(-c2cc(C(=O)N(C)Cc3ccc(OC)c(OC)c3OC)c3ccccc3n2)cc1OC`, with 62.1% (active); and `Cc1cc(C(=O)Nc2cccc3c2O[C@H](CN(C)C(=O)Nc2ccccc2)[C@@H](C)CN([C@H](C)CO)C3=O)n(C)n1`, with 26.8%. With `CCOc1ncccc1C(=O)Nc1ccc(S(=O)(=O)Nc2nc(C)cc(C)n2)cc1`, the activation was 65.9% (active). Regarding `CCC1OC(c2ccc([N+](=O)[O-])cc2)=Nc2ccccc21` (stereo not drawn), the activation was 0.826%.

For `COc1ccc(/C=C/C2=CC(C)(C)NC(=S)N2)c(OC)c1`, the activation is -2.56%. Consider `COc1ccc(-c2cnc3c(c2)C(=O)N([C@@H](C)CO)C[C@@H](C)[C@H](CN(C)C(=O)C2CCCCC2)O3)cc1`, for which the activation is -13.6%. As to `COc1ccc(C2OCC3(CO2)SC(=O)NC3=O)cc1OC` (stereo not drawn), the activation was 21.8%. In the case of `COc1ccc(OC)c(NC(=O)c2cnn(-c3ccccc3Cl)c2NC(=O)c2ccco2)c1` it was -0.082%; in that of `COc1cccc2cc(-c3cc(=O)oc4cc(C)c(O)cc34)oc12`, 78.5% (active); in that of `CCCN(CCC)C(=S)Nc1cc(C(=O)OC)ccc1C(=O)OC`, 20.1%. Then `Cc1ccc(S(=O)(=O)N(C)C[C@@H]2Oc3ccc(NC(=O)C4CCCCC4)cc3CC(=O)N([C@@H](C)CO)C[C@H]2C)cc1`, with -11.4%; and `COc1ccc(-c2c(NC(=O)c3ccco3)oc3ccc(Cl)cc3c2=O)cc1`, with 106% (active); and `COc1ccc(CN(C)C(=O)Cc2ccsc2)c(OC)c1OC`, with -7.45%. Consider `COc1ccc(NC(=O)Nc2cccc3c2O[C@H](CN(C)Cc2ccncc2)[C@@H](C)CN([C@@H](C)CO)C3=O)cc1`, for which the activation was 3.69%. In the case of `COC(=O)N1Cc2ccnnc2CC1c1ccccc1Br` (stereo not drawn), the activation is 5.66%.

For the compound `CO[C@H]1CN(C)C(=O)c2ccc(NC(=O)NC(C)C)cc2OC[C@H](C)N(Cc2cncnc2)C[C@@H]1C`, the activation was -3.42%. In the case of `C[C@@H]1CN([C@H](C)CO)C(=O)c2cc(C#Cc3ccncc3)cnc2O[C@H]1CN(C)Cc1ccncc1`, the activation is 9.79%. Then `COCC(=O)N(C)C[C@@H]1Oc2cc(C#CC3CC3)ccc2S(=O)(=O)N([C@H](C)CO)C[C@H]1C`, with 5.41%; and `CCCNC(=O)N(C)C[C@H]1Oc2cc(C3=CCCCC3)ccc2S(=O)(=O)N([C@H](C)CO)C[C@H]1C`, with -12.1%.

`CCOC(=O)c1cnc2c(c(C)nn2CC)c1Cl`: the activation is 7.57%. Then `CC(=O)N(C)C[C@@H]1Oc2ccc(NC(=O)NC(C)C)cc2C(=O)N(C)C[C@H]1C`, with 9.69%; and `C[C@@H]1CCCCO[C@@H](CN(C)Cc2ccc(C(=O)Nc3ccccc3N)cc2)[C@H](C)CN([C@H](C)CO)C(=O)c2cc(N(C)C)ccc2O1`, with 4.89%. Then `C[C@@H]1CN([C@H](C)CO)C(=O)c2cccc(NS(=O)(=O)c3cn(C)cn3)c2O[C@H]1CN(C)S(=O)(=O)c1ccc(Cl)cc1`, with 12%.

As to `Cc1noc(C)c1NC(=O)N(C)C[C@@H]1Oc2c(NC(=O)CCCCCC(=O)Nc3ccccc3N)cccc2C(=O)N([C@H](C)CO)C[C@@H]1C`, the activation was -5.82%.

On to `CCC1OC(C2CC2)CC2=C1C(=O)OC(C)(C)O2` (stereo not drawn), for which the activation is 44.5% (active). In the case of `CCc1nc2c(OCc3ccc(F)c(F)c3)cccn2c1N(C)C(=O)c1ccco1` it was -1.95%. As to `COc1ccc2oc(=O)c(C(=O)NCc3ccccn3)cc2c1`, the activation was 70.8% (active). Then `NC(=O)c1oc2ccccc2c1NC(=O)Cc1ccccc1`, with 9.27%. In the case of `CCc1nc2c(OCc3ccccc3)cccn2c1N(C)C(=O)c1ccco1` it was 17.3%; in that of `CCCC#Cc1ccc([C@H]2[C@H]3CN(C(=O)Nc4cccc(F)c4)CC(=O)N3[C@H]2CO)cc1`, -20.8%. For `CC(C)NC(=O)N(C)C[C@H]1Oc2ccc(N(C)C)cc2CC(=O)N(C)C[C@@H]1C`, the activation is 0.073%. Then `COc1ccc(S(=O)(=O)N(C)C[C@H]2Oc3ccc(NS(=O)(=O)c4ccc(F)cc4)cc3C(=O)N([C@H](C)CO)C[C@H]2C)cc1`, with -11.6%; and `CCOC(=O)c1cc(S(=O)(=O)NCCc2ccc(OC)c(OC)c2)cn1C`, with 13.8%. Regarding `COc1cccc(S(=O)(=O)N2CCC3(CC2)CN[C@H](CO)c2c3c3ccc(OC)cc3n2C)c1`, the activation is -2.73%.

As to `COc1ccc2c3c([nH]c2c1)[C@@H](CO)N(C(=O)C1CC1)CC31CCN(C(=O)c2ccncc2)CC1`, the activation is 1.51%. Then `O=C(COC(=O)c1ncc(Cl)c(Cl)c1Cl)NNC(=O)c1ccccc1`, with -6.14%; and `C[C@@H]1CN([C@H](C)CO)C(=O)c2cc(NC(=O)Cn3cnnn3)ccc2O[C@@H]1CN(C)C(=O)Nc1ccc2c(c1)OCO2`, with 6.33%; and `Cc1ccc(/C=N/NC(=O)COc2ccccc2-c2ccccc2)cc1`, with 267% (active). In the case of `COc1ccc(COC(=O)c2n[nH]c3ccccc23)cc1F` it was -12.2%; in that of `COC(=O)C1=C(C)N(C)C(=S)NC1c1cc(OC)ccc1OC` (stereo not drawn), -51%; in that of `COc1ccc(CCNC(=O)CSc2nnc3ccc(-c4ccncc4)nn23)cc1`, 4.35%. With `CCC(=O)N(C)C[C@@H]1Oc2ncc(C#Cc3ccccc3)cc2C(=O)N([C@@H](C)CO)C[C@H]1C`, the activation is -1.97%.
